This is a sample that favours compounds with a hit; in the whole collection about 9.7% have one here.
WNV NS2B-NS3 inh – inhibitors of WNV NS2B-NS3 protease, primary screen, biochemical, fluorogenic substrate; 0.18% of 65,000 active; Genome polyprotein (West Nile virus), P06935; z-score (test concentration not listed); fluorogenic substrate Ex360/Em465; hits give low values; AID 577, 2007; in the data active = z-score below about -3
Autofluor 339 – intrinsic fluorescence of library compounds, ex339/em460 – biochemical, MLSMR library, data from DPM-DC assay, artefact control, profiling panel. compound autofluorescence, ex339/em460 nm, NADH buffer; hits give high values; 1 = no-compound wells, NADH background. fluorescence fold increase at 10 µM. 5.5% of 65,000 active. AID 709, 2007;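 active = at 10 µM, mean starting fluorescence two-fold or more over control wells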;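 note: signal is the first read of a kinetic run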
M1 agonist – M1 muscarinic receptor agonists, primary screen, CHO-M1 cells, Fluo-4 calcium, agonist mode. Muscarinic acetylcholine receptor M1. Fluo-4 calcium fluorescence; hits give high values. B-score at 10 µM. 3% of 64,000 active. AID 626, 2007;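 active = fluorescence rise, raw or as B-score row- and column-corrected plate score, outside the 99.7% band of its plate's samples, either direction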
BAP1 block – inhibitors of BAP1 deubiquitinase, primary screen, biochemical, Ub-AMC fluorescence, kinetic; Ubiquitin carboxyl-terminal hydrolase BAP1 (Homo sapiens), Q92560; recombinant BAP1, Ub-AMC hydrolysis fluorescence kinetic; hits give low values; calls only at 20 µM; 0.48% of 72,000 active; AID 436, 2006;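 active = activity remaining at or below 50% of control, provided the compound also passes the data quality filters; inactive = the rest, including low values that fail the filters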
Target sequence (Q92560 whole entry, looked up): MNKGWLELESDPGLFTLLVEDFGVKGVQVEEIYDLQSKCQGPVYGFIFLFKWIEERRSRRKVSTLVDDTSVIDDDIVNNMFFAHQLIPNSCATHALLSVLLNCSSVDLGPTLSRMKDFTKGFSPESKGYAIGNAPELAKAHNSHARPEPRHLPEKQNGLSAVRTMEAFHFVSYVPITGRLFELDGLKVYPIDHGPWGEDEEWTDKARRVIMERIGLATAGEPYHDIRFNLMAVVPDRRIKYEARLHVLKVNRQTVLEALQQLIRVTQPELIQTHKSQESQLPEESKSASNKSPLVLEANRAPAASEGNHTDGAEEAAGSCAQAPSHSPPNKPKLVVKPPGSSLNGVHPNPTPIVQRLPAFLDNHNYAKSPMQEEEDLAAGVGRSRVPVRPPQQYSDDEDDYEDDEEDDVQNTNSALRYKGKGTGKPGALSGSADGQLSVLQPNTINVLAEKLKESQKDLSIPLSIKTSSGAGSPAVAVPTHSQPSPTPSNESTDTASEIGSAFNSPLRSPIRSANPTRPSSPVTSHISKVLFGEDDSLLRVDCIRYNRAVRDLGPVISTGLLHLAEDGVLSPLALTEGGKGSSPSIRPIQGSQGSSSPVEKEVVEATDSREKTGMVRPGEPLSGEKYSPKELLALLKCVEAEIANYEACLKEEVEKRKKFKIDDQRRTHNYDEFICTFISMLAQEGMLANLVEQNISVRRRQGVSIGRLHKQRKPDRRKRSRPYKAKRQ
A340 absorber – compound light absorbance at 340 nm, profiling panel, artefact control, biochemical, MLSMR library, data from PS, PMK, MK assays; compound absorbance at 340 nm, fold over control; fold change at 10 µM; 65,000 tested, under 10 active;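 active = at 10 µM dose, initial 340 nm absorbance at least 2 fold that of control wells; inactive = change under 2 fold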;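 note: initial absorbance extrapolated from kinetic A340 decline of NADH oxidation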
M1 antagonist – antagonists of rat M1 muscarinic receptor; B-score at 10 µM; CHO-M1 cells, Fluo-4 calcium, ACh EC80 antagonist mode; hits give low values; AID 628, 2007; 3.4% of 64,000 active;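 active = calcium fluorescence response, raw or row-and-column corrected B-score, differing from the plate sample mean either way at a set confidence level, mostly lower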
M1 agonist conf – rat M1 muscarinic receptor agonists, confirmation, CHO-M1 cells, Fluo-4 calcium, duplicate retest | shares compounds with M1 agonist | fluorescence change (max-min) at 10 µM | 19% of 1,700 active | AID 1488, 2009 | Fluo-4 calcium fluorescence, agonist mode; actives lie on both sides;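 active = fluorescence change differs from the solvent-only DMSO control mean at a set confidence level in both duplicate runs; inconclusive = differs from solvent-only control mean in just one of two runs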;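 note: an EC20 dose of acetylcholine follows compound addition during the same imaging run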
M4 agonist ctr – agonist activity at rat M4 receptor, confirmation, counter-screen for M1 allosteric modulator project, cell-based, agonist mode; shares compounds with M1 agonist; CHO M4/Gqi5 cells, Fluo-4 calcium fluorescence; actives lie on both sides; fluorescence change (max-min) at 10 µM; 9% of 1,700 active; AID 1741, 2009;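 active = fluorescence change differing from the plate's solvent-only control wells at 99.7% confidence in both duplicates, whether higher or lower; inconclusive = differs from solvent controls in only one of two duplicates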
A number is an active result; n = inactive; u = inconclusive; x = no result shown.

SMILES | WNV NS2B-NS3 inh | Autofluor 339 | M1 agonist | BAP1 block | A340 absorber | M1 antagonist | M1 agonist conf | M4 agonist ctr
Cn1nc(C(=O)NCc2ccccn2)c2ccccc2c1=O | n | n | n | n | n | n | x | x
C=CCSc1nc2sc3c(c2c(=O)n1CC(=C)C)CC(C)(C)OC3 | x | x | x | n | x | x | x | x
C1=C(CCNc2ncnc3nc[nH]c23)CCCC1 | n | n | 2.7 | n | n | n | u | n
Cc1ccc(C2C(N3C(=O)c4ccc([N+](=O)[O-])cc4C3=O)C(=O)N2c2ccc(C)c(F)c2)cc1 (stereo not given) | x | x | x | n | x | x | x | x
Nc1nc(NC(=O)c2ccco2)nn1-c1ccccc1 | n | n | n | n | n | n | x | x
COc1ccc(OC)c2[nH]c(=O)c(CCNC(=O)c3cc4ccccc4o3)cc12 | n | n | 2.5 | n | n | n | n | n
CC1=C(C(=O)OCCC(C)C)C(c2cc3c(cc2Br)OCO3)NC(=O)N1 (stereo not given) | x | x | x | n | x | x | x | x
O=C(O)c1ccc(S(=O)(=O)NC2CCCc3ccccc32)cc1 (stereo not given) | n | n | 2.9 | n | n | n | u | u
CCOC(=O)N1CCN(c2ccc(Cl)c(Cl)c2)CC1 | n | n | n | n | n | n | x | x
Cc1cccc(-c2nc(CS(=O)CC(=O)NC3CCCC3)c(C)o2)c1 (stereo not given) | n | n | n | n | n | n | x | x
O=C(NCc1cccnc1)C1c2ccccc2C(=O)N1Cc1ccco1 (stereo not given) | n | n | 11 | n | n | n | n | n
COc1ccc(-c2cc(C(F)(F)F)n3ncc(C(=O)NCC4CCCO4)c3n2)cc1OC (stereo not given) | n | n | 41 | n | n | n | u | n
NCCCc1nc2c(ccc3ccccc32)[nH]1 | x | x | x | n | x | x | x | x
CCOC(=O)c1sc(NC(=O)C2CC2)cc1C | n | n | n | n | n | n | x | x
O=C(Nc1nccs1)c1cc(N2CCOCC2)nc2ccccc12 | n | n | 3.1 | n | n | n | n | n
CC(=O)Nc1nc2n(n1)C(c1ccc(F)cc1)C=C(c1ccccc1)N2 (stereo not given) | n | 3.4 | 7.6 | n | n | n | 119 | 93
Cc1ccc(NC(=O)c2ccccc2O)cc1 | n | n | n | n | n | n | x | x
Cc1onc(-c2ccccc2)c1C(=O)Nc1ccncc1 | n | n | n | n | n | n | x | x
Cc1cccc(-n2c(N)cc(=O)nc2SCC(=O)Nc2ccccc2)c1 | n | n | 2.8 | n | n | n | -24 | n
Cc1cc(=O)[nH]c(SCCOc2ccccc2)n1 | x | x | x | n | x | x | x | x
CC(=O)Nc1c2c3c(cccc3n(C)c1=O)C(=O)c1ccccc1-2 | n | n | 9.4 | n | n | n | 68 | u
O=C(Nc1ccccc1)c1cc(N2CCOCC2)nc2ccccc12 | n | n | n | n | n | n | x | x
CCCc1cc(=O)oc2cc3occ(C)c3cc12 | n | 2.2 | 2.7 | n | n | n | n | u
O=C(C1CCN(S(=O)(=O)c2cccc3nsnc23)CC1)N1CC=C(c2ccccc2)CC1 | n | n | 7.5 | n | n | n | n | n
c1cc2c(cc1-c1cnc3n1CCC3)OCCO2 | n | n | 2.6 | n | n | n | u | n
SMILES | WNV NS2B-NS3 inh | Autofluor 339 | M1 agonist | BAP1 block | A340 absorber | M1 antagonist | M1 agonist conf | M4 agonist ctr
C=C1c2ccccc2NC(=O)N1c1cccc(Cl)c1 | x | x | x | n | x | x | x | x
COC(=O)CN(C#N)c1nc(OC)nc(N(C)C)n1 | n | n | n | n | n | n | x | x
CCOC(=O)C1=C(C)OC(N)=C(C#N)C1c1c(C)nn(-c2ccc(C)cc2)c1Cl (stereo not given) | n | n | 3.4 | n | n | n | n | n
O=C(Nc1cccc(Cl)c1)Nc1nccs1 | n | n | 3.5 | n | n | n | n | u
Cn1c(C(=O)NCCN2CCN(c3ccccc3F)CC2)cc2c(=O)n(C)c3ccccc3c21 | n | n | n | n | n | n | x | x
Cn1c(C(=O)NC2CCCCC2)cc2c(=O)n(C)c3ccccc3c21 | n | n | 3.8 | n | n | n | u | u
CCN=C1SC(C(=O)NCCc2ccccc2)CC(=O)N1CC (stereo not given) | n | n | 4.8 | n | n | n | u | n
O=S(=O)(NCCOCC(F)(F)C(F)F)c1ccc2oc3ccccc3c2c1 | n | n | 15 | n | n | n | -22 | n
COC(=O)C1=C(C)OC(N)=C(C#N)C1c1c(C)nn(-c2ccccc2)c1Cl (stereo not given) | n | n | n | n | n | n | x | x
CCN1C(=Nc2cccnc2)SCC1(O)c1ccccc1 (stereo not given) | x | x | x | n | x | x | x | x
O=C(Nc1ccc(CCC(=O)N2CCCC2)cc1)c1ncn[nH]1 | n | n | 1.8 | n | n | n | n | n
CNC(=O)c1cc2ccc(OC)cc2oc1=O | n | 3.6 | 3.8 | n | n | -2.3 | 132 | n
CC(=O)N1N=C(c2c(-c3ccccc3)c3cc([N+](=O)[O-])ccc3[nH]c2=O)CC1c1cccc(Br)c1 (stereo not given) | x | x | x | n | x | x | x | x
CCOc1ccc(NC(=O)c2cccc([N+](=O)[O-])c2C)cc1 | x | x | x | n | x | x | x | x
COC(=O)c1ccc(COc2ccc3c4c(c(=O)oc3c2)CCCC4)cc1 | x | x | x | n | x | x | x | x
Cn1c(C(=O)NCCN2CCc3ccccc3C2)cc2c(=O)n(C)c3ccccc3c21 | n | n | 2.9 | n | n | n | u | n
CC(C)(C)NC(=O)c1ccc2c(c1)C(=O)N(C1CCCCC1)C2=O | n | n | 6.1 | n | n | n | u | n
CC(C)Cn1c(N(C)C)nc2c1c(=O)[nH]c(=O)n2C | x | x | x | n | x | x | x | x
COc1cccc2cc(-c3nc(-c4cccs4)cs3)c(=O)oc12 | n | 4.6 | 14 | n | n | n | u | u
O=C(NCc1cccs1)c1cccnc1C(=O)O | n | n | n | n | n | n | x | x
CCOC(=O)C1=C(C)NC(C)=C(C(=O)OCC)C1c1ccc(OC)cc1 | n | n | 1.9 | x | n | n | n | n
O=C(Nc1ccc2c(c1)OCO2)c1cnn2c(C(F)(F)F)cc(-c3ccco3)nc12 | n | n | n | n | n | n | x | x
Cn1c(NC(=O)c2ccco2)c(-c2ccccc2)c(=O)c2ccccc21 | n | n | x | n | n | x | x | x
Cc1ccc(C(=O)CC2(O)C(=O)N(Cc3ccc4c(c3)OCO4)c3ccccc32)cc1 (stereo not given) | n | n | 59 | n | n | n | n | n

High-throughput results: PubChem BioAssay, several laboratories
